Measurements taken from PubChem BioAssay (NCATS).
Results filed as inconclusive are left out. The source made the active and inactive calls. Calls follow the shape of the dose curve; as a rule, active = well fitted curve in the direction sought with a large enough effect; inconclusive = small, poorly fitted or top-dose-only effect, or another doubt; inactive = no such curve, though single readings can be large; an effect the other way counts as inactive or inconclusive.

What was measured:
[1] = target: Luciferin 4-monooxygenase (Photinus pyralis) (UniProt P08659); experiment: Firefly luciferase counterscreen qHTS: Assay Interference Panel against the NCATS CANVASS Library (AID 1347363); also: series mostly up to about 57 µM
Chain of Luciferin 4-monooxygenase (Photinus pyralis) (P08659 whole entry, looked up): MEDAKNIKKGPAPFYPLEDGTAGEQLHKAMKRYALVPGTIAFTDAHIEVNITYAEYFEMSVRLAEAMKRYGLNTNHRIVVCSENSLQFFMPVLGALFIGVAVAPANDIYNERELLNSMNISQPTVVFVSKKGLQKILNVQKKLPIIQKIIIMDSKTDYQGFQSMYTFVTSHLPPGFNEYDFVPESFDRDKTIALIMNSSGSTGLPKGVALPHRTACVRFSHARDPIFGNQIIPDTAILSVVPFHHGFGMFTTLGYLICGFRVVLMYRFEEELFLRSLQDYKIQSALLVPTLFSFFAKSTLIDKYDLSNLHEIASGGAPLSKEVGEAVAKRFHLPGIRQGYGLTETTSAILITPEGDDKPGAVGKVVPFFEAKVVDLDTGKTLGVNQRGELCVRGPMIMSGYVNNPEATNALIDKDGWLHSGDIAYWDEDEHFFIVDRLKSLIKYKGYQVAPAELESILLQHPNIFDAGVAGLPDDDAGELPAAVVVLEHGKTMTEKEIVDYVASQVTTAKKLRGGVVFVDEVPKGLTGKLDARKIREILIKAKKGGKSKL
Source text: (§1) Natural products and their derivatives continue to be wellsprings of nascent therapeutic potential. However, many laboratories have limited resources for biological evaluation, leaving their previously isolated or synthesized compounds largely or completely untested. To address this issue, the Canvass library of natural products was assembled (https://tripod.nih.gov/canvass), in collaboration with academic and industry researchers, for quantitative high-throughput screening (qHTS) across a diverse set of cell-based and biochemical assays. The pure (>85% purity by liquid chromatography/mass spectrometry [LC/MS]) Canvass library of 346 natural products were submitted by 45 academic laboratories and companies around the world. […] The library was formatted into 1536-well plates and evaluated in 50 qHTS (in an 11-pnt concentration series) bioassays with broad scope of disease-relevant mechanisms. The resulting data set from 50 different assays was then systematically analyzed to identify overall trends and specific natural products with interesting biological activities. […] The assay measures the relative levels of luminescence, to identify compounds that inhibit the activity of luciferase. […]
Luciferase Interference counterscreen protocol 1. […] Luminescence signal was acquired via the ViewLux plate reader (PerkinElmer) using a clear emission filter and a 2 second exposure, 2x binning settings.

[2] = KB-8-5-11 Cancer Cell Toxicity qHTS against the NCATS CANVASS Library (AID 1347364); settings: KB-8-5-11 MDR cells viability, CellTiter-Glo, 72 h; also: potency is read from the fitted curve at half-maximal effect; nearly all actives have a fitted effect of over 75% in size
Summary of the method: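 CellTiter-Glo luminescence after 72 h exposure; 500 KB-8-5-11 cells/well, DMEM/10% FBS, 37C, 5% CO2; compounds in 11-pt qHTS. Follow-up confirmation included medium with 1uM tariquidar.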

[3] = SDT Cancer Cell Toxicity qHTS against the NCATS CANVASS Library (AID 1347365); settings: SDT dog glioma viability, ATP luminescence, 72 h; also: potency is read from the fitted curve at half-maximal effect; nearly all actives have a fitted effect of over 60% in size
Source text: Natural products and their derivatives continue to be wellsprings of nascent therapeutic potential. However, many laboratories have limited resources for biological evaluation, leaving their previously isolated or synthesized compounds largely or completely untested. To address this issue, the Canvass library of natural products was assembled (https://tripod.nih.gov/canvass), in collaboration with academic and industry researchers, for quantitative high-throughput screening (qHTS) across a diverse set of cell-based and biochemical assays. […] The library was formatted into 1536-well plates and evaluated in 50 qHTS (in an 11-pnt concentration series) bioassays with broad scope of disease-relevant mechanisms. The resulting data set from 50 different assays was then systematically analyzed to identify overall trends and specific natural products with interesting biological activities. […] This assay uses ATP (luminescence) content to measure the cytotoxiciy of compounds on SDT dog glioma cancer cell line. […]
Cancer Cell Toxicity qHTS protocol: for cell lines G06, J3T, and SDT. […] Luminescence signal was acquired via the ViewLux plate reader (PerkinElmer) using a clear emission filter, 2 sec exposure, and 1x binning settings.

[4] = qHTS for ATAD5 Agonist screened against the NCATS CANVASS Library (AID 1347367);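 also: luciferase reporter driven by ATAD5 which rises upon DNA damage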
Source text: as §1, with “Luminescence intensity is proportional” for “The assay measures the relative levels of luminescence,”, “ATAD5 expression.” for “identify compounds that inhibit the activity of luciferase.”
ATAD5 Agonist assay protocol: 1. […] A second readout of luminescence signal was acquired via the ViewLux plate reader using a clear emission filter, 10 second exposure setting. […]

[5] = G06 Cancer Cell Toxicity qHTS against the NCATS CANVASS Library (AID 1347368); settings: G06 dog glioma cells, viability ATP luminescence, 72 h; also: potency is read from the fitted curve at half-maximal effect; nearly all actives have a fitted effect of over 60% in size
Summary of the method: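 ATP luminescence (CellTiterGlo) readout of cytotoxicity. Canine G06 glioma cells, 500/well, 72 hr incubation at 37C with compounds; bortezomib titration served as control.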

[6] = MCF7 Cancer Cell Toxicity qHTS against the NCATS CANVASS Library (AID 1347369); settings: MCF7 viability, ATP luminescence (CellTiter-Glo), 72 h; also: potency is read from the fitted curve at half-maximal effect
Summary of the method: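 Cytotoxicity was measured as CellTiterGlo luminescence (ATP) after 72 h at 37 °C. The cells were MCF7 at 500 per well, with an 11-point compound concentration series.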

[7] = J3T Cancer Cell Toxicity qHTS against the NCATS CANVASS Library (AID 1347371); settings: J3T dog glioma viability, ATP luminescence, 72 h; also: potency is read from the fitted curve at half-maximal effect
Summary of the method: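 Dog glioma J3T, 500 cells/well; cpd 11-pt qHTS; 72 hr, 37C/5% CO2; CellTiterGlo ATP luminescence readout.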

[8] = target: Nuclear receptor subfamily 1 group I member 3 (Homo sapiens) (UniProt Q14994); experiment: qHTS for Constitutive Androstane Receptor (CAR) Antagonist screened against the NCATS CANVASS Library (AID 1347372);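 also: cells stimulated with 50 nM CITCO agonist so inhibition reflects antagonism; series mostly up to about 46 µM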
Chain of Nuclear receptor subfamily 1 group I member 3 (Homo sapiens) (Q14994 whole entry, looked up): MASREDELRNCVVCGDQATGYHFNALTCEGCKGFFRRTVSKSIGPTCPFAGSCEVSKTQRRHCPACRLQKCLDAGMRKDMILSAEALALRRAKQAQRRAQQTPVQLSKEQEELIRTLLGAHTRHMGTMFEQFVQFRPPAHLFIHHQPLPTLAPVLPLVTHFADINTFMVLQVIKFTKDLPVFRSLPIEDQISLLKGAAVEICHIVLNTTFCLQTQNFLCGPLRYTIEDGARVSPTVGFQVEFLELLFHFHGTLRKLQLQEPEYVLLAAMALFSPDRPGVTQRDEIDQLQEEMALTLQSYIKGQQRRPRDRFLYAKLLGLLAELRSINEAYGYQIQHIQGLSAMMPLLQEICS
Summary of the method: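 Antagonist mode: compound added alongside 50 nM CITCO to HepG2-hCAR-CYP2B6 reporter cells, 24hr at 37C. Viability by CellTiter-Fluor fluorescence, then CAR-driven luciferase by ONE-Glo luminescence.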

[9] = target: Nuclear receptor subfamily 1 group I member 3 (Homo sapiens) (UniProt Q14994); experiment: qHTS for Constitutive Androstane Receptor (CAR) Agonist screened against the NCATS CANVASS Library (AID 1347373);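 also: every well also contained 1.5 µM PK11195 alongside the test compound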
Summary of the method: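 Luciferase read-out (ONE-Glo, 30 min RT) of CYP2B6-2.2kb promoter activity in double-stable HepG2-hCAR cells after 24hr compound exposure with 1.5uM PK11195 present; viability measured first by CellTiter-Fluor.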

[10] = 10-beta competent E. coli microbial cell viability qHTS against the NCATS CANVASS Library (AID 1347376); also: series mostly up to about 46 µM
Summary of the method: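 Luminescence from BacTiter-Glo ATP detection served as the viability read-out; bacteria (0.2 OD) had been incubated overnight at 37C with pin-transferred compounds at 11 concentrations.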

Measured: Potency

C=C1C(=O)O[C@H]2[C@H]1CC/C(C)=C/CC[C@@]1(C)O[C@@H]21
active: [2] 16.6 µM | [3] 8.33 µM | [5] 9.35 µM | [6] 7.39 µM | [7] 16.6 µM
inactive: all other assays above
